# Substitutions are numbered along the chain they refer to.
# How the values were obtained:
# Assay in all cases: yeast three-hybrid, YBZ-1, SC-Leu-His + 0.5 mM 3-AT, 4 days
# Conditions in all cases: tags: N-Gal4 AD-HA kept; label: inside an RPR1-promoter hybrid RNA with tandem MS2 sites; ssRNA
# PUM1 PUF domain R6-SWV = molecular target: T1, PUM1 PUF domain R6-SWV (Homo sapiens, UniProt Q14671 828-1176, N1043S;Y1044W;Q1047V)
# T1 sequence: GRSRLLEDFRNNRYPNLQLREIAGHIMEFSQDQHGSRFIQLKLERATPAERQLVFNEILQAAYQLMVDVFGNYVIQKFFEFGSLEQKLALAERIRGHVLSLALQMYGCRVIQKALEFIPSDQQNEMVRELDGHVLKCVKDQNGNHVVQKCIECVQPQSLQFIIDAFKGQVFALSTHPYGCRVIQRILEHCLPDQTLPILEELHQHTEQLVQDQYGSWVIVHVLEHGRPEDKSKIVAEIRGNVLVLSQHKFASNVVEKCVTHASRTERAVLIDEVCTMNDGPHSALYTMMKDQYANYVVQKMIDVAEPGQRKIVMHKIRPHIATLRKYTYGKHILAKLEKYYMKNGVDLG
# Outline: (§1)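 Sequencing with Illumina followed PCR amplification of the repeat regions from transformants grown four days on SC-Leu (input) or SC-Leu-His + 0.5 mM 3-AT (selection). The transformants were strain YBZ-1 with a LexA–MS2 coat fusion and a HIS3 reporter, carrying Pumilio-1 PUF domain libraries and matching RNA elements. The interaction score is the log change in variant frequency from input to selection, computed in log2 with a pseudocount of 1 for absent variants.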
# PUM1 PUF domain R6-WWS = molecular target: T2, PUM1 PUF domain R6-WWS (Homo sapiens, UniProt Q14671 828-1176, N1043W;Y1044W;Q1047S)
# T2 sequence: T1 sequence with S216W, V220S
# Outline: as §1
# PUM1 PUF domain R6-MWG = molecular target: T3, PUM1 PUF domain R6-MWG (Homo sapiens, UniProt Q14671 828-1176, N1043M;Y1044W;Q1047G)
# T3 sequence: T1 sequence with S216M, V220G
# Outline: as §1
# PUM1 PUF domain R4-CRL = PUM1 PUF domain R4-CRL (Homo sapiens, UniProt Q14671 828-1176, N971C;H972R;Q975L)
# Outline: as §1
# PUM1 PUF domain R5-GRW = PUM1 PUF domain R5-GRW (Homo sapiens, UniProt Q14671 828-1176, C1007G;Q1011W)
# Outline: as §1
# PUM1 PUF domain R6-LWA = molecular target: T4, PUM1 PUF domain R6-LWA (Homo sapiens, UniProt Q14671 828-1176, N1043L;Y1044W;Q1047A)
# T4 sequence: T1 sequence with S216L, V220A
# Outline: as §1
# PUM1 PUF domain R5-WHL = PUM1 PUF domain R5-WHL (Homo sapiens, UniProt Q14671 828-1176, C1007W;R1008H;Q1011L)
# Outline: as §1
# PUM1 PUF domain R1-RAN = PUM1 PUF domain R1-RAN (Homo sapiens, UniProt Q14671 828-1176, S863R;R864A;Q867N)
# Outline: as §1
# PUM1 PUF domain R1-KGE = PUM1 PUF domain R1-KGE (Homo sapiens, UniProt Q14671 828-1176, S863K;R864G;Q867E)
# Outline: as §1
# PUM1 PUF domain R2-LLY = PUM1 PUF domain R2-LLY (Homo sapiens, UniProt Q14671 828-1176, N899L;Y900L;Q903Y)
# Outline: as §1
sequence,measurement,setting,value
GGCUAGAACUAGUGGAUCCCCCGGCGCCCGGCGGCUCGAGCCCGGGUAAGUGUAAAUAGUCUGCAUGCCGCCGGGCGCCAUGCCUGCAGGUCGACUCUAGAAAACAUG,binding signal,PUM1 PUF domain R6-SWV,1.05 log2 enrichment (interaction score)
same,binding signal,PUM1 PUF domain R6-WWS,3.36 log2 enrichment (interaction score)
same,binding signal,PUM1 PUF domain R6-MWG,3.83 log2 enrichment (interaction score)
same,binding signal,PUM1 PUF domain R4-CRL,5.64 log2 enrichment (interaction score)
same,binding signal,PUM1 PUF domain R5-GRW,2.31 log2 enrichment (interaction score)
same,binding signal,PUM1 PUF domain R6-LWA,4.92 log2 enrichment (interaction score)
GGCUAGAACUAGUGGAUCCCCCGGCGCCCGGCGGCUCGAGCCCGGGUAAGUGUUAAUAGUCUGCAUGCCGCCGGGCGCCAUGCCUGCAGGUCGACUCUAGAAAACAUG,binding signal,PUM1 PUF domain R5-GRW,4.05 log2 enrichment (interaction score)
GGCUAGAACUAGUGGAUCCCCCGGCGCCCGGCGGCUCGAGCCCGGGUAAGUGUGAAUAGUCUGCAUGCCGCCGGGCGCCAUGCCUGCAGGUCGACUCUAGAAAACAUG,binding signal,PUM1 PUF domain R5-WHL,7.53 log2 enrichment (interaction score)
GGCUAGAACUAGUGGAUCCCCCGGCGCCCGGCGGCUCGAGCCCGGGUAAGUGUAAAUCGUCUGCAUGCCGCCGGGCGCCAUGCCUGCAGGUCGACUCUAGAAAACAUG,binding signal,PUM1 PUF domain R1-RAN,3.89 log2 enrichment (interaction score)
GGCUAGAACUAGUGGAUCCCCCGGCGCCCGGCGGCUCGAGCCCGGGUAAGUGAAAAUAGUCUGCAUGCCGCCGGGCGCCAUGCCUGCAGGUCGACUCUAGAAAACAUG,binding signal,PUM1 PUF domain R6-SWV,2.26 log2 enrichment (interaction score)
same,binding signal,PUM1 PUF domain R6-LWA,3.04 log2 enrichment (interaction score)
GGCUAGAACUAGUGGAUCCCCCGGCGCCCGGCGGCUCGAGCCCGGGUAAGUGUAAAUGGUCUGCAUGCCGCCGGGCGCCAUGCCUGCAGGUCGACUCUAGAAAACAUG,binding signal,PUM1 PUF domain R1-KGE,1.9 log2 enrichment (interaction score)
GGCUAGAACUAGUGGAUCCCCCGGCGCCCGGCGGCUCGAGCCCGGGUAAGUGUCAAUAGUCUGCAUGCCGCCGGGCGCCAUGCCUGCAGGUCGACUCUAGAAAACAUG,binding signal,PUM1 PUF domain R5-WHL,2.9 log2 enrichment (interaction score)
GGCUAGAACUAGUGGAUCCCCCGGCGCCCGGCGGCUCGAGCCCGGGUAAGUGUAAAUUGUCUGCAUGCCGCCGGGCGCCAUGCCUGCAGGUCGACUCUAGAAAACAUG,binding signal,PUM1 PUF domain R1-KGE,4.18 log2 enrichment (interaction score)
same,binding signal,PUM1 PUF domain R1-RAN,3.21 log2 enrichment (interaction score)
GGCUAGAACUAGUGGAUCCCCCGGCGCCCGGCGGCUCGAGCCCGGGUAAGUGUAAAGAGUCUGCAUGCCGCCGGGCGCCAUGCCUGCAGGUCGACUCUAGAAAACAUG,binding signal,PUM1 PUF domain R2-LLY,2.22 log2 enrichment (interaction score)
